Experimental data from PubChem BioAssay (NCATS).
Records with an inconclusive call do not appear. Entries that show only a call come without a potency. Active and inactive are the calls of the source. Calls come from the whole dose curve; as a rule, active = well fitted inhibition curve with a large enough effect; inconclusive = small, poorly fitted or top-dose-only effect; inactive = flat fitted curve, though single readings scatter.

Tested on: Zika virus NS2B-NS3 protease
Test: Primary screen GU AMC qHTS for Zika virus inhibitors (AID 1347154); note: nearly all actives have a fitted effect of over 70% in size
Procedure, shortened: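 Unlinked Zika NS2B hydrophilic domain/NS3 protease domain noncovalent complex (25 nM final) in 10 mM Tris-HCl pH 8.0, 0.01% Tween 20, with AMC peptide substrate. Fluorescence (ex 340, em 450 nm) change over 15 min, room temperature; percent inhibition fitted to 4-parameter Hill equation.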

SMILES: C=C(C)C1CCC(C)=CC1c1c(OC)cc(C)cc1OC (stereo unspecified)
- Potency: inactive
